# 12-LOX inh: inhibitors of human 12S-lipoxygenase ALOX12 | P18054 | purified 12hLO, xylenol orange hydroperoxide absorbance | Potency, µM (highest dose often 108 µM), actives largely listed as inhibitors | actives 1.1% (n = 580,000) | AID 1671190
# Target sequence (P18054 whole entry, looked up): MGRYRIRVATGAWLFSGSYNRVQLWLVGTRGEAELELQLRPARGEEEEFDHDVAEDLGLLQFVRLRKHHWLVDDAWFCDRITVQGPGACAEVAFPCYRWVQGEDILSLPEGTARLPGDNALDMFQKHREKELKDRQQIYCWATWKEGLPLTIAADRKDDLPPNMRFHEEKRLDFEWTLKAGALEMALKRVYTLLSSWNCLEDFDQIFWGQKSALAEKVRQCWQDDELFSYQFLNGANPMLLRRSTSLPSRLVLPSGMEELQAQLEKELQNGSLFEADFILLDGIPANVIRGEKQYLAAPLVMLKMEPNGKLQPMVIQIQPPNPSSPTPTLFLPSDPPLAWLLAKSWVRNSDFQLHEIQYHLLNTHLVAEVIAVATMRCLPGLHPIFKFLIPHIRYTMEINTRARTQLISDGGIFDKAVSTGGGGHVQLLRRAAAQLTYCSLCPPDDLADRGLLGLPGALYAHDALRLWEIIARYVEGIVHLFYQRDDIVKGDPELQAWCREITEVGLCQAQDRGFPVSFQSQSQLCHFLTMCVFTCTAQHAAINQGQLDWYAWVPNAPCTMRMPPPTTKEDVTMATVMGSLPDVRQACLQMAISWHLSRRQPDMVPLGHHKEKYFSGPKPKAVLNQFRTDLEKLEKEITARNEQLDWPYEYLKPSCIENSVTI
#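 Hydroperoxide product was detected by ferrous iron/xylenol orange as the 573 to 405 nm absorbance ratio. Arachidonic acid at 40 uM (final) was turned over for 30 min at room temperature by 150 nM human 12hLO, pH 7.0 Hepes buffer, after 15 min compound preincubation.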
# TDP1 cell noCPT: qHTS for Inhibitors of human tyrosyl-DNA phosphodiesterase 1 (TDP1): qHTS in cells in absence of CPT; DT40 Tdp1-/- hTDP1 cells, no CPT, ATP luminescence, 48 h; Potency, µM (doses to about 46.2 µM), usual class: inhibitors; actives 15% (n = 420,000); AID 686978, 2013; note: nearly all actives have a fitted effect of over 55% in size
#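 Camptothecin absent (DMSO only). Human TDP1-complemented DT40 knockout cells, 400 cells/well, 37 °C for minimum 48 hr; ATP measured via CellTiter-Glo, 30 min dark incubation, luminescence.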
# TDP1 cell CPT: growth inhibition of DT40 Tdp1-/-;hTDP1 cells with camptothecin (screen for TDP1 inhibitors). chicken DT40 Tdp1-/-;hTDP1 cells + 20 nM CPT, ATP luminescence, 48 h. Potency, µM (series often up to 46.2 µM), hits mostly inhibitors. actives 12% (n = 420,000); note: nearly all actives have a fitted effect of over 55% in size
#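 Cell growth measured by CellTiter-Glo luminescence after a minimum 48 h, 37 C compound exposure with 20 nM CPT in Tdp1-knockout DT40 cells stably expressing hTDP1, seeded 400/well; qHTS titration format.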
# HT1080-NT tox: kills 2HG-producing HT-1080-NT fibrosarcoma cells | HT-1080-NT fibrosarcoma viability, CellTiter-Glo ATP luminescence, 48 h | Potency, µM (series often up to 46.1 µM), actives largely listed as cytotoxic | actives 1.6% (n = 360,000) | AID 686970;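 note: NT is the 2HG producing partner of a matched IDH1 knockdown line; nearly all actives have a fitted effect of over 55% in size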
#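 A 48-hour cytotoxicity screen used HT-1080-NT cells plated 2 hours before compound delivery. ATP-based CellTiter-Glo luminescence measured viability, normalized to DMSO and no-cell controls.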
# HT1080 IDH1KD tx: HT-1080 IDH1 knockdown cell toxicity (counter line). AID 686971. Potency, µM (titrated, usually from 46.1 µM), hits mostly cytotoxic. HT-1080 IDH1 knockdown viability, ATP luminescence, 48 h. actives 2% (n = 360,000)
#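 CellTiter-Glo luminescence after 48 h compound exposure at 37 degrees C of IDH1-knockdown HT-1080 cells in 5% FBS RPMI. %Activity scaled between DMSO wells and cell-free media wells, with curves fitted and assigned curve classes.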
# IL1B secr inh: blocks inflammasome-driven IL-1 beta release; THP-1 LPS/ATP IL-1B secretion, AlphaLISA, 16 h; hits give low values; activity change, % at 57.5 µM; actives 4.7% (n = 360,000); AID 743279; in the data active = activity change below about -50%; inconclusive = mostly about -30% to -49%
#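 Secreted IL-1B measured by AlphaLISA bead assay after 16 h compound exposure of THP-1 cells; compounds (final up to 57.5 uM) added 1 h before LPS (250 ng/mL) and ATP (1.25 mM) stimulation; lower signal means less secretion.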
# Numbers stand for hits; - = inactive; ? = inconclusive; . = no result given; ! = not confirmed by another sample; [ ] = dose if it differs, or a comment. This excerpt belongs to a sample that is enriched for hits. Unless noted, calls come from the whole dose curve; as a rule, active = well fitted curve in the direction sought with a large enough effect; inconclusive = small, poorly fitted or top-dose-only effect, or another doubt; inactive = no such curve, though single readings can be large; an effect the other way counts as inactive or inconclusive.
SMILES,12-LOX inh,TDP1 cell noCPT,TDP1 cell CPT,HT1080-NT tox,HT1080 IDH1KD tx,IL1B secr inh
CC(NC(=O)CSc1nncn1-c1ccccc1)c1cccc2ccccc12 (stereo not drawn),-,.,.,.,.,.
O=S(=O)(Cc1ccccc1)N=Nc1c(O)[nH]c2ccc(Br)cc12,.,18.4µM,13µM,-,-,-
C[S+](=O)([O-])NC1CC2(CCN(C(=O)Cc3c[nH]c4ccccc34)CC2)c2ccccc21 (stereo not drawn),-[6.33 µM],.,.,.,.,.
Cc1cc(C)nc(NC(N)=NCCc2c[nH]c3ccccc23)n1,-,9.2µM,21µM,-,?,-95
O=[N+]([O-])c1cccc2nc3ccccc3c(NCCCn3ccnc3[N+](=O)[O-])c12,-,0.18µM,0.15µM,?,0.082µM,-102
COc1ccc(C(=O)CC(=O)c2ccccc2)cc1,-,?,-,-,-,-
CCN(CC)S(=O)(=O)c1ccc(N2CCOCC2)c(NC(=O)CCOc2ccccc2)c1,-,15µM,?,-,-,-
CC(=O)NC1=NN(C(C)=O)C2(S1)C(=O)N(C)c1c(C)cccc12 (stereo not drawn),-,.,.,.,.,.
CC1CCCCC12NC(=O)N(CC(=O)Nc1cccc(S(=O)(=O)N3CCCCC3)c1)C2=O (stereo not drawn),-,-,-,-,-,-
Cc1ccc(-n2nc3n(c2=O)CCN(C(=O)Cc2cccc(Cl)c2)C3)cc1,-,.,.,.,.,.
COc1ccccc1N1CCN(C(=O)c2oc3ccccc3c2C)CC1,-,21µM,16µM,-,-,-
CCCc1ccc(OCCN)cc1,-,.,.,.,.,.
Oc1ccc(C[C@H]2CNC(=S)N2CC2CCCN2C[C@H](Cc2ccc(O)cc2)N2C[C@H](Cc3ccc(O)cc3)N(CC3CCCCC3)C2=S)cc1 (stereo partly drawn),?,5.8µM,7.31µM,16.4µM,?,-
O=C(CSc1ccccc1F)NC(=O)C1CCCCC1,-,.,.,.,.,.
Fc1ccccc1Nc1cnc2ccc(-c3ccccc3)nn12,-,.,.,.,.,.
O=C(N/N=C/c1ccc2c(c1)OCO2)c1ccc(COCC(F)(F)C(F)F)cc1,.,-,-,1µM,1.3µM,-
CC(=O)N1c2ccc(S(=O)(=O)N3CCC(C(=O)NC4CCC(C)CC4)CC3)cc2CC1C (stereo not drawn),-,-,-,-,-,-
Cc1cccc(Nc2nc(N)nc(CCl)n2)c1C,-,16µM,10µM,1.6µM,1.8µM,.
O=C1[C@H]2[C@@H](c3ccc(F)cc3)N3C(=O)N(c4cccc(F)c4)C(=O)[C@@]3(Cc3ccc(Cl)cc3)[C@H]2C(=O)N1C1CCCCC1,-,?,?,-,-,-
O=C(Nc1ccc(Br)cc1)c1cc([N+](=O)[O-])cc([N+](=O)[O-])c1,-,?,4.6µM,-,-,-101
CC(C)C(=O)Nc1ccc2c(c1)CN(CCc1ccc(F)cc1)C(=O)C(C)O2 (stereo not drawn),-,.,.,.,.,.
COc1cccc(-n2cc(CNCc3c(C(=O)N(C)C)nc4ccc(Cl)cn34)cn2)c1,-,14.6µM,?,-,-,-
C=CCNC(=O)C1CC(c2cccc(OC)c2)=NO1 (stereo not drawn),-,-,-,-,-,-
CCN(CC)C(=O)c1ccc(S(=O)(=O)Cc2ccc(C)cc2)c([N+](=O)[O-])c1,-,?,?,-,-,-68
COc1ccc(/C=C2\SC(=S)N(CCCCCC(=O)Nc3cc(C)on3)C2=O)cc1OC,-,-,-,-,-,-
SMILES,12-LOX inh,TDP1 cell noCPT,TDP1 cell CPT,HT1080-NT tox,HT1080 IDH1KD tx,IL1B secr inh
Cc1ccc(-n2ncc3c(N4CCN(CCO)CC4)ncnc32)cc1Cl,?,?,12µM,.,.,.
O=C(CC(SCCO)c1ccc2c(c1)OCO2)c1cccs1 (stereo not drawn),-,12µM,12µM,?,?,-75
COc1ccc(/C=C(\NC(=O)c2ccccc2)C(=O)O)cc1,-,.,.,.,.,.
O=C1c2ccccc2NC(c2ccccc2OCc2ccccc2)N1Cc1ccco1 (stereo not drawn),.,10µM,11.2µM,.,.,.
CC(=O)N1c2ccc(S(=O)(=O)N3CCC(C(=O)Nc4cccc(F)c4)CC3)cc2CC1C (stereo not drawn),-,?,16.4µM,-,-,-
CCOc1ccccc1NC(=O)c1cn(C2CCCCC2)c(=O)c2c1c1ccccc1n2C,-,?,?,.,.,.
O=C(Cc1n[nH]c(=O)c2ccccc12)Nc1nc2c(s1)CCCC2,-,.,.,.,.,.

# Source: PubChem (National Center for Advancing Translational Sciences (NCATS))
